24 compounds from PubChem BioAssay (NCATS) can be followed below.

Each structure is given as a SMILES string. “And” between values parts separate entries of the source, which are not always exact repeats. Equal entries are not always repeated. Inconclusive results are not listed. Some structures have more than one record in an assay (separate samples or runs), and their calls can disagree. The source made the active and inactive calls. Unless noted, calls come from the whole dose curve; as a rule, active = well fitted curve in the direction sought with a large enough effect; inconclusive = small, poorly fitted or top-dose-only effect, or another doubt; inactive = no such curve, though single readings can be large; an effect the other way counts as inactive or inconclusive.

Assay [1] addresses Cytochrome P450 2D6 (Homo sapiens) (UniProt P10635). In words: Cytochrome P450 family 2 subfamily D member 6 (CYP2D6) small molecule antagonists: luciferase biochemical (cell-free) qHTS assay (AID 1645840; active = well fitted curve in the direction sought with a large enough effect in the repeat runs; an effect the other way counts as inactive or inconclusive; note: nearly all actives have a fitted effect of over 55% in size; note: potency is the fitted concentration of half-maximal effect; for activity change, negative = inhibition: % is set by controls: 0 for no effect and ±100 for the full control effect). A digest of the protocol:
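P450-Glo CYP2D6 system: proluciferin substrate converted by enzyme to luciferin, read by luminescence proportional to activity. Enzyme-substrate mix with compound 10 min at room temperature, then NADPH regeneration 1 h before detection reagent.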

A short description of assay [2]: Primary qHTS for inhibitors of nuclear receptor binding SET domain protein 2 (NSD2) in an isogenic RCH-ACV NSD2 p.E1099K mutant (9B) (AID 1645876). For activity change, negative = viability loss: % is set by controls: 0 for no effect and ±100 for the full control effect. Note: nearly all actives have a fitted effect of over 70% in size. Note: potency is the fitted concentration of half-maximal effect. In general terms: In qHTS, concentration-response curves come from the screen itself.
A short description of assay [3]: Primary qHTS for inhibitors of nuclear receptor binding SET domain protein 2 (NSD2) in an RCH-ACV wild type WT cells (2C) (AID 1645877). For activity change, negative = cell killing: % is set by controls: 0 for no effect and ±100 for the full control effect. Note: nearly all actives have a fitted effect of over 70% in size. Note: potency is the fitted concentration of half-maximal effect.
The target of assay [4] is Catechol O-methyltransferase (Homo sapiens) (UniProt P21964). In words: Confirmatory Screen for Target Class Profiling of Small Molecule Inhibitors of Methyltransferases (AID 1745852; calls by dose curve; note: potency is the fitted concentration of half-maximal effect). The conditions noted are these: MTase-Glo luminescence, SAH detection, recombinant enzyme; measured here: COMT max response; stronger effect = lower value.
In assay [5] the target is Guanidinoacetate N-methyltransferase (Homo sapiens) (UniProt Q14353). The description is as above. The settings on record: MTase-Glo luminescence, SAH detection, recombinant enzyme.
Assay [6] concerns the target Nicotinamide N-methyltransferase (Homo sapiens) (UniProt P40261). The assay is described as above. The settings on record: MTase-Glo luminescence, SAH detection, recombinant enzyme; measured here: NNMT max response; stronger effect = lower value.
Assay [7] has as its target Phenylethanolamine N-methyltransferase (Homo sapiens) (UniProt P11086). The description is as above. The settings on record: MTase-Glo luminescence, SAH detection, recombinant enzyme; measured here: PNMT max response; stronger effect = lower value.
Assay [8] can be described thus: Viability counterscreen for antagonist of constitutive androstane receptor (CAR) against the NCATS DSHEA and TCM libraries (AID 1794837).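 Note: compound exposure lasted 24 h before viability reading; 0% is about no effect.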 The gist of the method: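 Fluorescence from CellTiter-Fluor reports live-cell protease activity in HepG2-CYP2B6-hCAR cells treated for 24 h with substances alongside 48 uM CITCO.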
Assay [9] can be described thus: Viability counterscreen for agonist of constitutive androstane receptor (CAR) against the NCATS DSHEA and TCM libraries (AID 1794838).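 Note: HepG2 cells with CYP2B6 reporter and hCAR plus 0.75 µM PK11195 antagonist; cells exposed to compound for 24 h; 0% is about no effect.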 The gist of the method:
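In agonist mode, PK11195 is added at 0.75 uM final to HepG2-CYP2B6-hCAR cells dosed with test substances. Cultures incubate 24 h at 37C before a protease-based fluorogenic viability readout.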
In general terms: A counterscreen serves to expose hits that act by an unwanted route or on another target.

Assay [10] can be described thus: NCATS anti-infectives library activity on HEK293 viability as a counter-qHTS vs the C. elegans viability qHTS (AID 1745854). Note: % is set by controls: 0 for no effect and ±100 for the full control effect. A digest of the protocol:
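CellTiter-Glo luminescence, read on a CCD imager, scored viability of HEK293 cells after 24 hr compound exposure at 37C. Library tested in several concentrations, 1:5 steps, up to 41.7 uM; digitonin served as control.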

Assay [11] addresses N-terminal Xaa-Pro-Lys N-methyltransferase 1 (Homo sapiens) (UniProt Q9BV86). In words: Confirmatory qHTS for Inhibitors of N-terminal methyltransferase 1 (NTMT1): MTaseGlo Assay (AID 1645874). Note: potency is the fitted concentration of half-maximal effect; nearly all actives have a fitted effect of over 65% in size. The settings on record: NTMT1 enzyme, MTase-Glo SAH luminescence. The gist of the method: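 SPKRIA peptide at 1 uM was methylated by 125 nM NTMT1 using 100 uM SAM over 30 min at room temperature, following a 15 min compound preincubation. Product SAH was detected luminescently.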

For assay [12], the target named is Rap guanine nucleotide exchange factor 4 (Homo sapiens) (UniProt Q8WZA2). In words: Confirmatory qHTS for agonist of cAMP-regulated guanine nucleotide exchange factor 4 (EPAC2) (AID 1645884).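 Note: nucleotide exchange releases bodipy-GDP from Rap1 and this lowers its fluorescence; % is set by controls: 0 for no effect and ±100 for the full control effect; nearly all actives have a fitted effect of over 65% in size.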
The target is the same in assay [13]. In words: Confirmatory qHTS for antagonist of cAMP-regulated guanine nucleotide exchange factor 4 (EPAC2) (AID 1645885). Note: nearly all actives have a fitted effect of over 25% in size. Note: potency is the fitted concentration of half-maximal effect.
In assay [14] the target is Rap guanine nucleotide exchange factor 3 (Homo sapiens) (UniProt O95398). In words: Counterscreen qHTS for antagonist of cAMP-regulated guanine nucleotide exchange factor 3 (EPAC1) (AID 1645888).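 Note: fluorescence loss as bound BODIPY-GDP is released from Rap1B; % of control where 0% means no effect.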 The gist of the method: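 Rap1B–BODIPY-GDP (250 nM) with 50 uM GDP; compounds pin-transferred to 9.74 nM–152 uM final (activator) or from 7.32 nM upwards (inhibitor). Fluorescence Ex/Em 480/540 nm read at 5 and 30 min, then after adding cAMP or buffer, at room temperature.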

Assay [15] in a line: NCATS anti-infectives library activity on the primary C. elegans qHTS viability assay (AID 1745855; calls by dose curve). The conditions noted are these: C. elegans worm area imaging, day 7; at 41.8 µM (top of the series). A digest of the protocol:
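Titration-based screen in worms: eggs hatched overnight in M9, L1 larvae fed TOP10 capsules in S medium with compound, incubated 21 °C for 7 days; fluorescent objects gated by size and intensity at days 0, 3 and 7.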

Sequence of Cytochrome P450 2D6 (Homo sapiens) (P10635 whole entry, looked up): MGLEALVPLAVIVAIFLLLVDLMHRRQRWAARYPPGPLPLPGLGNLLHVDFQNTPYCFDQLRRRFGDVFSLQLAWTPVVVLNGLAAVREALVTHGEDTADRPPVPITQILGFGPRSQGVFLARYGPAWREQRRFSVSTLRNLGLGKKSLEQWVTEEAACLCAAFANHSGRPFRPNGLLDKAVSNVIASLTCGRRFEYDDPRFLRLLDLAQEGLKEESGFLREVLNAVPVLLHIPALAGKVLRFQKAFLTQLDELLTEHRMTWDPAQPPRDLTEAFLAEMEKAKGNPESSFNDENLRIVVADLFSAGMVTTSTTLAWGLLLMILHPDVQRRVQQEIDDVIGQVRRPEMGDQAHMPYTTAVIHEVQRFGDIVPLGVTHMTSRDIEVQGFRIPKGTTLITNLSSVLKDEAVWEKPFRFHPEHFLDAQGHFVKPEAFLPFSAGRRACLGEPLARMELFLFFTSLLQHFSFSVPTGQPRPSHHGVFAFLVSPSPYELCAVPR
Sequence of Rap guanine nucleotide exchange factor 4 (Homo sapiens) (Q8WZA2 whole entry, looked up): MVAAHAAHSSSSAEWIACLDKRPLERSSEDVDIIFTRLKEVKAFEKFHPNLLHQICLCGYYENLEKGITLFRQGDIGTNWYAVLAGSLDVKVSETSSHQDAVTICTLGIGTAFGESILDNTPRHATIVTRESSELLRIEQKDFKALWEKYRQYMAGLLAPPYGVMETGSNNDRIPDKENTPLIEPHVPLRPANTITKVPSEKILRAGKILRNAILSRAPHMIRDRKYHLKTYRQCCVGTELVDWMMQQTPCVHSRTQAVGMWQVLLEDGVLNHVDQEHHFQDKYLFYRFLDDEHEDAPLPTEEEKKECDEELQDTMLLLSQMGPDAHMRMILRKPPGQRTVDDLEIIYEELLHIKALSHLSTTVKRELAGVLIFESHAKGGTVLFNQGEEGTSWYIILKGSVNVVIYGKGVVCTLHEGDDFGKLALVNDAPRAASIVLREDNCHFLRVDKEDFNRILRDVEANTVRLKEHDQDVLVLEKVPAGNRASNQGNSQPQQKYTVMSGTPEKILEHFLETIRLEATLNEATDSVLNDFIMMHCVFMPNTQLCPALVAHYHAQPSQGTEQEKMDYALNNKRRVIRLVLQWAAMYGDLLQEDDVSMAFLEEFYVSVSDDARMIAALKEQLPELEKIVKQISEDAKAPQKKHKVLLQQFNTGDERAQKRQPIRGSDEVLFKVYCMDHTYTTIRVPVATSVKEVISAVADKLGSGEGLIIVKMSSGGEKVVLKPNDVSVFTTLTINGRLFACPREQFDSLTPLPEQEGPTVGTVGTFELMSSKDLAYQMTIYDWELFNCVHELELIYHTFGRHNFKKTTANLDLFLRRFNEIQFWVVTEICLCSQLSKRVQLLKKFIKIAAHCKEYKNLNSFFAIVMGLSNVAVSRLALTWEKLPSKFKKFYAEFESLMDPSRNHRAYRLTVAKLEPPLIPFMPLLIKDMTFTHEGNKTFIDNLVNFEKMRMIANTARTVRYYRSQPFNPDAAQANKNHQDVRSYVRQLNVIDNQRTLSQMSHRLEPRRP
Sequence of Catechol O-methyltransferase (Homo sapiens) (P21964 whole entry, looked up): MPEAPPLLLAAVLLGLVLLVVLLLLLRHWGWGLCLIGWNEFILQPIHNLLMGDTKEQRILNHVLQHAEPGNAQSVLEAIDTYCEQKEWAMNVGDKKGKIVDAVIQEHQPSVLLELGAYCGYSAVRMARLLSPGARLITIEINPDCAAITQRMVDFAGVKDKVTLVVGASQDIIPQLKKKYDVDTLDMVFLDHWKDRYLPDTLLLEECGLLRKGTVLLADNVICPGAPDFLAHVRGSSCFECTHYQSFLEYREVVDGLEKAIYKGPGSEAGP
Sequence of Phenylethanolamine N-methyltransferase (Homo sapiens) (P11086 whole entry, looked up): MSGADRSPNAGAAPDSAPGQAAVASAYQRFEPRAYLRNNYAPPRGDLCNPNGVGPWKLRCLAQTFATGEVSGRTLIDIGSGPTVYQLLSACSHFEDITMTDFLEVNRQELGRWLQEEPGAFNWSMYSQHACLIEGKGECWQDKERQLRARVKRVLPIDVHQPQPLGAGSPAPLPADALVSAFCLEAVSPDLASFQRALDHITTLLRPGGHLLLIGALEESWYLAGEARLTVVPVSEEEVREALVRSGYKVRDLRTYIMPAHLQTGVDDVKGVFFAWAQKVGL
Sequence of Nicotinamide N-methyltransferase (Homo sapiens) (P40261 whole entry, looked up): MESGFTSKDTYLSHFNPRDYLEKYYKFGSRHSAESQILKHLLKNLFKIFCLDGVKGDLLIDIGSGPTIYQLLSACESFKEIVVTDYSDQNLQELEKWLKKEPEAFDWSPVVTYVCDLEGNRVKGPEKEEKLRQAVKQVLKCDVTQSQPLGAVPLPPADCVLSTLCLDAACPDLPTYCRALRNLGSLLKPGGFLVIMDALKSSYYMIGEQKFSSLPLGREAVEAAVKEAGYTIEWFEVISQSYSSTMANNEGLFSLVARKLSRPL
Sequence of N-terminal Xaa-Pro-Lys N-methyltransferase 1 (Homo sapiens) (Q9BV86 whole entry, looked up): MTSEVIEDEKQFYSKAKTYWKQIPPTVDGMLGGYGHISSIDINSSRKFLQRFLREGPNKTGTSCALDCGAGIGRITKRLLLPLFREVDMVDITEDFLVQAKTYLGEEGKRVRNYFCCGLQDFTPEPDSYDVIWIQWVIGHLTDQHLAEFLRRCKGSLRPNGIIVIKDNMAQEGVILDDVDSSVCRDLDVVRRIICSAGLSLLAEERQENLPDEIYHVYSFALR
Sequence of Rap guanine nucleotide exchange factor 3 (Homo sapiens) (O95398 whole entry, looked up): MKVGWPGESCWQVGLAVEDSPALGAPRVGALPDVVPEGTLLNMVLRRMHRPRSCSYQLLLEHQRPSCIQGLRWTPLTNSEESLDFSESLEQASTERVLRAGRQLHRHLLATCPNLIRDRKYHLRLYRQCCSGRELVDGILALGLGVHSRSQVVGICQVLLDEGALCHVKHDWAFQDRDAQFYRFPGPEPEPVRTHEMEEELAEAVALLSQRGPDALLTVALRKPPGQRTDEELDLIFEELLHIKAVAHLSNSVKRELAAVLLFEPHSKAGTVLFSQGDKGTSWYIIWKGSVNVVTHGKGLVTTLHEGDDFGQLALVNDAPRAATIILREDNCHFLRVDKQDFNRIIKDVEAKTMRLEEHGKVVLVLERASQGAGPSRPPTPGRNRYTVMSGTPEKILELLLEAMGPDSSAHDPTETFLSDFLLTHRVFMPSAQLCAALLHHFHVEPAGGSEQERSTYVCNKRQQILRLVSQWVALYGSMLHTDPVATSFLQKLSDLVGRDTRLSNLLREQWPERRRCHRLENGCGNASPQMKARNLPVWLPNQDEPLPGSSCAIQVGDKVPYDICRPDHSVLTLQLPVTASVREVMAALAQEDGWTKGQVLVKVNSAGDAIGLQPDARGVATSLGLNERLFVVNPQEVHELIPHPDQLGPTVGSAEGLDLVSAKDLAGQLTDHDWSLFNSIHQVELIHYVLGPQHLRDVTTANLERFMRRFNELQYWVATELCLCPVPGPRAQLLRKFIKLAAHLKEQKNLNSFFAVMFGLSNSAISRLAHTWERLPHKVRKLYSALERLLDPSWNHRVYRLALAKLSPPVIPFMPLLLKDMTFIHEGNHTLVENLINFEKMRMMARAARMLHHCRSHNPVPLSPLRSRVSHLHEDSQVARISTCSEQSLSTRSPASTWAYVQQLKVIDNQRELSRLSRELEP

`C=CCn1c(=O)n([C@@H]2O[C@H](CO)[C@@H](O)[C@H]2O)c2nc(N)[nH]c(=O)c21`: the Potency entry in assay [1], in assay [2] and in assay [3] was “inactive” throughout.
Regarding `O=C1OC(OC(=O)c2cccnc2Nc2cccc(C(F)(F)F)c2)c2ccccc21` (stereo not drawn), the Potency entry in [1], in assay [2] and in assay [3] was “inactive” in each case.
For the compound `Cc1cc(C(C#N)c2ccc(Cl)cc2)c(Cl)cc1NC(=O)c1cc(I)cc(I)c1O` (stereo not drawn), the Potency in assay [1] was 11 µM (active); in assay [5], 30.4 µM (active). The activity was -21.3% in assay [4], -81.7% in assay [6] and -74.7% in [7].
`Cc1ccc2nc(N)[nH]c(=O)c2c1Sc1ccncc1`: the Potency was 7.76 µM (active) and 10.7 µM (active) in [1]; 2.3 µM (active) in assay [2]; 2.05 µM (active) in assay [3]. Besides, the results for the activity in [4], in assay [6] and in [7] were -5.5%, 1.11% and 1.12%, respectively. In assay [5] (at 57.3 µM (top of the series)), the activity change, negative = inhibition came to 2.89%.
Take `CC1=C(C/C=C(\C)CCC[C@H](C)CCC[C@H](C)CCCC(C)C)C(=O)c2ccccc2C1=O`: the Potency entry in assay [1], in assay [2] and in [3] was “inactive” in each case. The outcome in assay [8] and in [9] was “inactive” throughout.
As to `COc1ccc2cc1Oc1ccc(cc1)C[C@H]1c3c(cc4c(c3Oc3cc5c(cc3OC)CCN(C)[C@@H]5C2)OCO4)CCN1C`, the Potency in [1] is 17.4 µM (active); in [2] it was 8.41 µM (active) and 9.16 µM (active); in [3] it was 9.44 µM (active) and 9.16 µM (active). For the same compound, the outcome in assay [10] was “inactive”.
As for `O=C(O)COc1nn(Cc2ccccc2)c2ccccc12`, the Potency result in assay [1], in [2] and in assay [3] was “inactive” throughout.
For `CC(O)CN(CCN(CC(C)O)CC(C)O)CC(C)O` (stereo not drawn), the Potency result in assay [1], in assay [2] and in assay [3] was “inactive” each time.
On to `CC(=O)CCC(=O)O`, for which the Potency result in assay [1], in assay [2] and in assay [3] was “inactive” throughout.
Turning to `CC(COc1ccccc1)NC(C)C(O)c1ccc(O)cc1` (stereo not drawn), in assay [1], the Potency was 0.617 µM (active). The Potency entry in [2] and in assay [3] was “inactive” each time.
With `CCOC(CN1CCN(CC(C)C(=O)c2ccccc2)CC1)c1ccccc1` (stereo not drawn), the Potency is 0.0952 µM (active) in assay [1] and 14.5 µM (active) in assay [3]. In addition, the Potency result in assay [2] is “inactive”.
Regarding `N[C@H](C(=O)O)c1ccc(O)cc1`, the Potency result in assay [1], in [2] and in assay [3] was “inactive” throughout.
Regarding `Cc1cccc(Nc2cc(Cl)nc(SCC(=O)O)n2)c1C`, the Potency result in assay [1], in assay [2] and in assay [3] was “inactive” throughout.
With `O=c1[nH]cnc2c1ncn2[C@@H]1O[C@H](CO)[C@@H](O)[C@H]1O`, the Potency entry in assay [1], in [2] and in assay [3] was “inactive” throughout.
Turning to `Nc1ccc(S(=O)(=O)Nc2nccs2)cc1`, the Potency result in assay [1], in [2] and in assay [3] was “inactive” throughout.
With `N[C@@H](CSSC[C@H](N)C(=O)O)C(=O)O`, in [1], the activity change, negative = inhibition was -1.65% [at 0.91 µM] (inactive). Moreover, in assay [2], the activity change, negative = viability loss was -6.57% [at 0.588 µM] (inactive). Also, in [3], the activity change, negative = cell killing is 2.98% [at 0.588 µM] (inactive).
Take `Cc1cccc(C)c1NC(=O)CN(CC(=O)O)CC(=O)O`: the Potency result in assay [1], in assay [2] and in assay [3] was “inactive” throughout.
As for `C[C@]12CC[C@@H]3c4ccc(O)cc4CC[C@H]3[C@@H]1CC[C@@H]2OC(=O)CCC1CCCC1`, the Potency entry in assay [1], in [2] and in [3] was “inactive” in each case.
Take `CCN(CC)CCNC(=O)c1c(C)[nH]c(/C=C2\C(=O)Nc3ccc(F)cc32)c1C`: in assay [11], the Potency was 30.8 µM (active).
For `CCCc1c(OCCCCc2nn[nH]n2)ccc(C(C)=O)c1O`, the Potency result in [12] is “inactive”. In assay [13], the Potency is 15.6 µM (active) and the activity change, negative = inhibition is -26.3% [at 12.7 µM] (inactive). Moreover, the outcome in [14] is “inactive”.
In the case of `COCCOC(=O)C1=C(C)NC(C)=C(C(=O)OC/C=C/c2ccccc2)C1c1cccc([N+](=O)[O-])c1` (stereo not drawn), the Potency entry in assay [12] is “inactive”.
For `Cc1cc2nc3c(=O)[nH]c(=O)nc-3n(C[C@H](O)[C@H](O)[C@H](O)CO)c2cc1C`, in assay [13], the Potency entry was “inactive”.
With `CCOc1nc2cccc(C(=O)O)c2n1Cc1ccc(-c2ccccc2-c2nn[nH]n2)cc1`, the outcome in assay [15] is “inactive”.
As to `O=C(O)c1ccccc1O`, the outcome in assay [8] and in assay [9] was “inactive” in each case.
